From PubChem BioAssay (EPA / NIEHS) come the findings set out here.

Read-out in test [1]: Monokine induced gamma interferon (MIG), CXCL9 (gene 4283)
The test can be described thus: BSK_hDFCGF_MIG: BioMAP Diversity Plus: hDFCGF Assay for Monokine induced gamma interferon (MIG) Biomarker Activity (AID 2283063). The following applies: primary human foreskin fibroblasts; actives raise or lower the signal. The essentials:
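MIG signal, determined by ELISA, reflects 24 h chemical exposure of human skin primary fibroblasts. DMSO serves as negative control and baseline.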

Read-out in test [2]: Matrix Metallopeptidase 1 (MMP1), MMP1 (gene 4312)
The experiment in a line: BSK_hDFCGF_MMP1: BioMAP Diversity Plus: hDFCGF Assay for Matrix Metallopeptidase 1 (MMP1) Biomarker Activity (AID 2283064). The settings on record: primary human foreskin fibroblasts; actives raise or lower the signal. The essentials: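 Primary human foreskin fibroblasts exposed to chemicals for 24 h; MMP1 measured by ELISA. Cytotoxicity tracked by SRB staining in parallel cultures; bidirectional fit relative to DMSO.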

Read-out in test [3]: Vascular cell adhesion molecule 1 (VCAM1), VCAM1 (gene 7412)
The experiment in a line: BSK_hDFCGF_VCAM1: BioMAP Diversity Plus: hDFCGF Assay for Vascular cell adhesion molecule 1 (VCAM1) Biomarker Activity (AID 2283065).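 On AC50: VCAM-1 protein level quantified by ELISA after 24 h chemical exposure.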 The settings on record: primary human foreskin fibroblasts; actives raise or lower the signal. The essentials: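 Cells are dosed, cultured for 24 h, then VCAM-1 is quantified by ELISA; signal increases and decreases are both fitted relative to DMSO.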

Read-out in test [4]: Plasminogen activator inhibitor-1 (PAI1), SERPINE1 (gene 5054)
The experiment in a line: BSK_hDFCGF_PAI1: BioMAP Diversity Plus: hDFCGF Assay for Plasminogen activator inhibitor-1 (PAI1) Biomarker Activity (AID 2283066). The settings on record: primary human foreskin fibroblasts; actives raise or lower the signal. A digest of the protocol:
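Human foreskin fibroblasts in the hDFCGF system were dosed with compound for 24 h; PAI-1 was quantified by ELISA. Bidirectional curve fitting used DMSO as negative control and baseline.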

Read-out in test [5]: Intercellular Adhesion Molecule 1 (ICAM1), ICAM1 (gene 3383)
The experiment in a line: BSK_KF3CT_ICAM1: BioMAP Diversity Plus: KF3CT Assay for Intercellular Adhesion Molecule 1 (ICAM1) Biomarker Activity (AID 2283067). The following applies: primary human keratinocytes with fibroblasts; actives raise or lower the signal. The essentials:
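Dose the keratinocyte/fibroblast co-culture, wait 24 h, measure ICAM-1 by ELISA, then fit increases or decreases against DMSO. Cytotoxicity is checked in parallel cultures by SRB total-protein staining.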

Read-out in test [6]: Interferon-gamma inducible Protein 10 (IP10), CXCL10 (gene 3627)
The experiment in a line: BSK_KF3CT_IP10: BioMAP Diversity Plus: KF3CT Assay for Interferon-gamma inducible Protein 10 (IP10) Biomarker Activity (AID 2283068). The settings on record: primary human keratinocytes with fibroblasts; actives raise or lower the signal. A digest of the protocol:
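KF3CT co-culture (keratinocytes + foreskin fibroblasts), 24 h compound, IP-10 by ELISA; bidirectional fit vs DMSO baseline.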

Test [7] can be described thus: BSK_KF3CT_SRB: Viability Assessment in the BioMAP Diversity Plus: KF3CT Assay (AID 2283069).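 Further: total protein by sulforhodamine B staining as a cytotoxicity measure; read 24 h after compound addition; fitted for both signal gain and loss against DMSO baseline.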 The settings on record: primary human keratinocytes with fibroblasts. A digest of the protocol:
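Human keratinocyte and foreskin fibroblast co-culture exposed to chemical for 24 h. Total protein measured in parallel cultures by 0.1% sulforhodamine B staining after 10% TCA fixation, read at 560 nm; bidirectional fit relative to DMSO.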

Read-out in test [8]: Interleukin-1 alpha (IL1a), IL1A (gene 3552)
The test can be described thus: BSK_KF3CT_IL1a: BioMAP Diversity Plus: KF3CT Assay for Interleukin-1 alpha (IL1a) Biomarker Activity (AID 2283070). The settings on record: primary human keratinocytes with fibroblasts; actives raise or lower the signal. A digest of the protocol: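 Primary human keratinocyte plus foreskin fibroblast co-culture, dosed and measured at 24 h in 96-well plates. IL-1a level quantified by ELISA; bidirectional fit relative to DMSO.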

Read-out in test [9]: TIMP metallopeptidase inhibitor 2 (TIMP2), TIMP2 (gene 7077)
The test can be described thus: BSK_KF3CT_TIMP2: BioMAP Diversity Plus: KF3CT Assay for TIMP metallopeptidase inhibitor 2 (TIMP2) Biomarker Activity (AID 2283071). The following applies: primary human keratinocytes with fibroblasts; actives raise or lower the signal. A digest of the protocol:
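Human primary keratinocyte/foreskin fibroblast co-culture dosed with chemical and sampled at 24 h. TIMP-2 levels quantified by ELISA; bidirectional fitting against DMSO negative control as baseline.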

Read-out in test [10]: Transforming growth factor beta 1 (TGFb1), TGFB1 (gene 7040)
The test can be described thus: BSK_KF3CT_TGFb1: BioMAP Diversity Plus: KF3CT Assay for Transforming growth factor beta 1 (TGFb1) Biomarker Activity (AID 2283072). The following applies: primary human keratinocytes with fibroblasts; actives raise or lower the signal. The essentials: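 Human keratinocyte plus foreskin fibroblast primary co-culture, dosed with chemical for 24 h. TGF-b1 quantified by ELISA. Activity fitted bidirectionally against DMSO negative control as baseline.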

Structures are written as SMILES. “And” between values parts separate entries of the source, which are not always exact repeats. Equal entries are not always repeated. More than one record can exist for a structure, and the calls need not agree. The source made the active and inactive calls. How the source made its calls: active means hit-call score of the fitted dose curve at least 0.9, where 1 is the maximum; inactive means score below 0.9.

For `CCCCNc1ccc(NCCCC)c2c1C(=O)c1ccccc1C2=O`, the result in test [1], in test [2], in test [3], in test [4], in test [5] and in test [6] was inactive. Further, the outcome in [7], in test [8], in test [9] and in test [10] was inactive.

The AC50 is the concentration giving half of the maximal activity seen. As for `C=CCOc1c(Br)cc(Br)cc1Br`, the AC50 is 20 µM (active) in test [1]; 30.3 µM (active) in [2]; 33.1 µM (active) in test [3]; 20 µM (active) in [4]; 30.7 µM (active) in test [5]; 38.9 µM (active) in test [6]. Further, the AC50 is 27.8 µM (active) in [7], 20 µM (active) in [8], 11.4 µM (active) in test [9] and 9.26 µM (active) in test [10].

Consider `O=C1CCCN1CCO`, for which the outcome in test [1], in test [2], in test [3], in [4], in test [5] and in test [6] was inactive. Also, the result in test [7], in test [8] and in test [9] was inactive.

Turning to `COCc1c(C(C)C)nc(C(C)C)c(/C=C/[C@@H](O)C[C@@H](O)CC(=O)O)c1-c1ccc(F)cc1`, the outcome in [1], in [2], in test [3], in test [4], in [5] and in test [6] was inactive. The result in [7], in test [8], in test [9] and in test [10] was inactive.

For `CCCCCCCCc1ccc(Nc2ccc(CCCCCCCC)cc2)cc1`, the outcome in [1], in test [2], in test [3], in [4], in test [5] and in test [6] was inactive. The result in test [7], in [8], in test [9] and in [10] was inactive.

Regarding `CN1C(=O)N(C)C(O)C1O` (stereo not drawn), the result in [1], in test [2], in test [3], in [4], in [5] and in [6] was inactive. The outcome in test [7], in test [8] and in test [9] was inactive.

`C=CCOCC(O)CCl` (stereo not drawn): the result in [1], in test [2], in test [3], in [4], in test [5] and in test [6] was inactive. For the same molecule, the outcome in [7], in [8] and in test [9] was inactive.

As for `S=C(NC1CCCCC1)NC1CCCCC1`, the result in test [1], in [2], in test [3], in [4], in test [5] and in test [6] was inactive. Also, the result in test [7], in test [8], in [9] and in [10] was inactive.

For `O=Nc1ccc(O)cc1`, the outcome in test [1], in test [2], in [3], in test [4], in test [5] and in [6] was inactive. Further, the result in test [7], in test [8], in test [9] and in [10] was inactive.

With `c1ccc2c(c1)ccc1ncccc12`, the result in test [1], in test [2], in test [3], in test [4], in test [5] and in test [6] was inactive. Further, the outcome in [7], in test [9] and in [10] was inactive. Moreover, the AC50 in test [8] was 8.26 µM (active).

Turning to `O=C(c1ccc(O)cc1)c1ccc(O)cc1O`, the outcome in test [1], in test [3], in test [4], in test [5], in test [6] and in [7] was inactive. Besides, the outcome in test [8] and in test [9] was inactive. Also, the AC50 in [2] is 6.99 µM (active) and 20 µM (active); in [3], 16.6 µM (active).

Turning to `C#CC1(O)CC[C@H]2[C@@H]3CCC4=CCCC[C@@H]4[C@H]3CC[C@@]21C` (stereo partly drawn), the AC50 was 35 µM (active) in [1]; 37.5 µM (active) in test [2]; 37.5 µM (active) in [3]; 36.7 µM (active) in test [4]; 13.6 µM (active) in test [5]; 34 µM (active) in test [6]. The AC50 was 30.6 µM (active) in test [7], 31.7 µM (active) in test [8], 20 µM (active) in test [9] and 25.4 µM (active) in test [10].

On to `CC(C)C(=O)C(C)C`, for which the result in test [1], in test [2], in [3], in test [4], in test [5] and in test [6] was inactive. Also, the result in test [7], in test [8], in test [9] and in test [10] was inactive.

With `CCCCC(CC)COC(=O)c1ccccc1O` (stereo not drawn), the half-maximal activity concentration (AC50) in [1] is 15 µM (active); in [2], 17.8 µM (active); in [3] it was 14.6 µM (active); in test [4] it was 7.32 µM (active). The result in test [5], in test [6], in [7], in test [8], in test [9] and in test [10] was inactive.

In the case of `CC1OC1C1CCC2(C)OC2C1` (stereo not drawn), the outcome in [1], in [2], in test [3], in test [4], in test [5] and in test [6] was inactive. Also, the outcome in test [7], in test [8], in test [9] and in test [10] was inactive.

For `c1ccc2c(c1)ccc1cc3c(ccc4ccccc43)cc12`, the outcome in test [1], in [2], in test [3], in test [4], in [5] and in [6] was inactive. Also, the outcome in test [7], in [8], in test [9] and in test [10] was inactive. In addition, the AC50 was 0.0192 µM (active) in test [3] and 3.59 µM (active) in test [9].

Turning to `CCO[Si](C)(OCC)OCC`, the result in [1], in test [2], in [3], in [4], in [5] and in test [6] was inactive. Besides, the result in test [7], in test [8] and in test [9] was inactive.

`CCCCCCCCCCCCCCCC[N+](C)(C)CC`: the AC50 is 3.45 µM (active) in test [1]; 4.94 µM (active) in [2]; 1.82 µM (active) in test [3]; 1.53 µM (active) in [4]; 4.6 µM (active) in [5]; 2.96 µM (active) in [6]. Besides, the AC50 in [7] was 5.14 µM (active); in test [8] it was 3.23 µM (active); in [9] it was 2.15 µM (active); in test [10], 7.9 µM (active).
